# Screens as filed in PubChem.
# Rows were chosen to be rich in hits. Some 2.6% of all compounds tested hit in one or more screens of this group.
# Cruzain noTriton: inhibitors of Trypanosoma cruzi cruzain without detergent | P25779 | purified cruzain, Z-FR-AMC fluorescence, no detergent | Potency, µM, inactives show max response, negative = inhibition, hits mostly inhibitors | hit rate 2.3% among 200,000;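 note: plate controls were enzyme without inhibitor for no effect and buffer without enzyme for full effect; nearly all actives have a fitted effect of over 40% in size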
# Target sequence (P25779 123-467 limits assumed): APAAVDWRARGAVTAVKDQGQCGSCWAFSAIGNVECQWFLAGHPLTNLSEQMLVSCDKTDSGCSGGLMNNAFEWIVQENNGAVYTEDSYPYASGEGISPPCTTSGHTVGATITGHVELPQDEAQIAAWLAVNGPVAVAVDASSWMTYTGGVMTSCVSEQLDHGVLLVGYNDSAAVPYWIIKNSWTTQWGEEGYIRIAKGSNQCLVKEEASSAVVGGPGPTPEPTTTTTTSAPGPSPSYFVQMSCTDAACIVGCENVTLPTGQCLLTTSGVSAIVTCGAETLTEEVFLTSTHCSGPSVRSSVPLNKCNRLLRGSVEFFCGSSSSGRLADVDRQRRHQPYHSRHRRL
#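 Purified cruzain at 1.5 nM, pre-incubated 15 min with compound at room temperature in 100 mM sodium acetate pH 5.5, 5 mM DTT, 0.00005% Triton X-100. Reaction started with 2 uM Z-FR-AMC; AMC fluorescence increase over 60 s gives rate.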
# Cruzain Triton: blocks cruzain activity in presence of Triton detergent. purified cruzain, Z-FR-AMC fluorescence, 0.01% Triton. hit rate 0.43% among 200,000. Potency, µM, for inactives: max response, negative = inhibition, actives largely listed as inhibitors;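 note: plate controls were neutral wells for no effect and buffer without enzyme for full effect; nearly all actives have a fitted effect of over 40% in size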
#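 15 min RT preincubation of 1.5 nM cruzain with compound, then 2 uM Z-FR-AMC added; kinetic AMC fluorescence, 60 s delta. Triton X-100 0.01%, pH 5.5.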
# The depositor's hits bear a star; ? = inconclusive; ! = not active in a repeat. Calls come from the whole dose curve; as a rule, active = well fitted curve in the direction sought with a large enough effect; inconclusive = small, poorly fitted or top-dose-only effect, or another doubt; inactive = no such curve, though single readings can be large; an effect the other way counts as inactive or inconclusive. Potency is the fitted concentration of half-maximal effect.
SMILES,Cruzain noTriton,Cruzain Triton
CC(=O)C1=C(C)NC(SCC(=O)c2ccc(C)cc2)=C(C#N)C1c1ccco1 (configuration not stated),-29.1%,-15.2%
Cc1ccc(-n2ncc(C(=O)NCCCN3CCN(c4cccc(Cl)c4)CC3)c2-n2cccc2)cc1,0.8%,-4.2%
Cc1ccc(S(=O)(=O)c2nc(S(=O)(=O)c3ccc(C)cc3)c(NCc3ccco3)s2)cc1,31.6µM*,0.0%
Cc1ccc(Cl)cc1N1CCN(C(=O)c2cc(S(=O)(=O)N3CCCC3)cn2C)CC1,3.8%,-6.9%
Cc1ccc(C(=O)NN2C(=O)/C(=C/c3cccn3C)SC2=S)cc1,?,-9.5%
O=C(Nc1ccc(-n2nncc2-c2ccccc2)cc1)c1cccc(F)c1,8.7%,10.6%
CC(C)CN(CCNC(=O)c1cc(-c2cccs2)nc2ccccc12)CC(C)C,5.0%,-1.8%
O=C(O)c1nc(-c2ccccc2)n(-c2ccc(Cl)cc2)n1,-5.5%,5.6%
O=c1c2oc3ccccc3c2n(Cc2cccc(F)c2)c(=O)n1Cc1ccc2c(c1)OCO2,-3.5%,-1.4%
c1ccc(Nc2ccccc2)cc1,-0.3%,-1.5%
CN1CCN(C(CNC(=O)c2c(F)cccc2F)c2ccc3c(c2)OCO3)CC1 (configuration not stated),-14.5%,-2.6%
CCOC(=O)CSc1nc(N(C)C)nc(N(C)C#N)n1,20µM*,15.8µM*
COn1c2c(c3c4no[n+]([O-])c4ccc31)CCCC2,20µM*,1.2%
O=C1OC(/C=C/c2ccccc2)=NC/1=C/C=C/c1ccccc1,?,5.01µM*
Cc1ccc(S(=O)(=O)c2cn(CC(=O)Nc3ccc(C)c(Cl)c3)c3ccc(C)cc3c2=O)cc1,?,-3.2%
Cc1cc(C)cc(-n2nnnc2SCC(=O)Nc2nc(-c3ccc(Cl)cc3)cs2)c1,6.31µM*,4.3%
COCCN(CCOC)c1nc(C)nc2c1nc(-c1ccccc1)n2CCCN1CCCCC1C (configuration not stated),-1.7%,-1.9%
COc1ccccc1NC(=O)c1sc2ncn(Cc3cccc4ccccc34)c(=O)c2c1C,7.94µM*,12.8%
CC(C)N1CCN(c2ccc(OC[C@@H]3CO[C@@](Cn4cncn4)(c4ccc(Cl)cc4Cl)O3)cc2)CC1,-3.5%,-4.1%
O=C(Nc1cccc2ccccc12)NC1CCCc2ccccc21 (configuration not stated),12.6µM*,7.8%
COC(=O)c1c(NC(=O)CN2C(=O)NC3(CCC(C(C)(C)C)CC3)C2=O)sc2c1CCCCC2 (configuration not stated),15.8µM*,0.6%
COc1ccc2c(C)c(CCC(=O)NCCc3ccccc3)c(=O)oc2c1,-3.9%,-25.8%
CCOc1ccc(OCC)c(Nc2nc3ccc(C(=O)c4ccccc4)cc3n3cnnc23)c1,4.1%,-0.5%
Cc1ccc(C)c(SCC(=O)Nc2cccc(S(=O)(=O)NC3=NCCCCC3)c2)c1,-1.8%,-4.9%
Cn1cccc1/C=C1\SC(=O)N(CC(=O)Nc2ccc(Cl)cc2)C1=O,?,-3.5%
SMILES,Cruzain noTriton,Cruzain Triton
COc1ccc(-c2coc3cc4oc(=O)cc(C)c4cc23)cc1F,-27.3%,2.5%
COc1ccc(-n2cnc3cc(C(=O)NC4CCCCCC4)ccc32)cc1,8.3%,-9.2%
O=C(COc1cccc2ccccc12)Nc1nc2ccccc2[nH]1,25.1µM*,-13.3%
COc1ccc(-n2c(C)nc3cc(C(=O)NC4CCCCCC4)ccc32)cc1,-11.1%,-1.6%
Cc1ccc(S(=O)(=O)c2nnn3c2nc(NCc2ccc4c(c2)OCO4)c2sccc23)cc1C,25.1µM*,-5.7%
CC[C@H](CO)NCCN[C@@H](CC)CO,-6.4%,0.1%
COc1cc(C(=O)NCC(c2ccc3c(c2)OCO3)N2CCN(C)CC2)cc(OC)c1OC (configuration not stated),1.9%,3.8%
O=C(CSc1nc(-c2ccccc2)cs1)Nc1nccs1,25.1µM*,5.0%
Cc1c(/C=N/NC(=O)c2ccccc2O)c2ccccn2c1C(=O)c1ccc(F)cc1,25.1µM*,-11.9%
CC(=O)O[C@@H]1C(CO[Si](C)(C)C(C)(C)C)=C(Br)C(=O)[C@@H]2O[C@]12C,-8.1%,1.6%
CCCNC(=O)c1cc(-c2ccco2)on1,-15.3%,-2.6%
CCN(CC)C(=S)SSC(=S)N(CC)CC,7.94µM*!,15.8µM*!
CCCC1N=C2c3ccccc3N=C(SCC(=O)NCCc3ccc(Cl)cc3)N2C1=O (configuration not stated),-5.4%,-2.3%
CN(C(=O)Cn1cc(S(=O)(=O)N2CCN(c3ccccc3F)CC2)c2ccccc2c1=O)c1ccc(Cl)cc1,-29.2%,-3.8%
O=C(Nc1nc2ccc3ccccc3c2s1)c1ccc(N2CCCCC2)c([N+](=O)[O-])c1,6.31µM*,-5.3%
Cc1cccc(NC(=O)CSc2nc3ccccc3nc2N2CCC(C)CC2)c1,12.3%,-3.3%
Cc1cc2oc(=O)cc(C)c2c2occ(-c3ccc(Cl)cc3)c12,-9.9%,-1.7%
CC1=NN(C(=O)c2ccncc2)C(=O)[C@@H]1N=Nc1ccc2ccccc2c1,-5.4%,-2.8%
CCn1c(CC(=O)Nc2ccc(C)c(Cl)c2)nnc1SCC(=O)Nc1nc(C)cs1,?,8.9%
COc1ccc(CNC(=O)Cn2c(=O)c3cccn3c3ccccc32)cc1,31.6µM*,-2.0%
COCCN1Cc2c(sc(C)c2C)N(C(=O)c2ccccc2)C1,6.8%,-4.1%
CC(=O)c1cccc(S(=O)(=O)N2CCN(c3ccccc3F)CC2)c1,-5.9%,-5.5%
Cc1ccc(Cn2c(CN3CCC(C(=O)NCc4ccccc4C)CC3)cc3ccccc32)cc1,12.2%,-8.8%
O=C(Cn1cc(S(=O)(=O)N2CCN(c3ccccc3F)CC2)c2ccccc2c1=O)Nc1cccc(C(F)(F)F)c1,7.94µM*,-1.7%
COc1ccc(S(=O)(=O)c2c(SC)nn(Cc3ccccc3C)c2NC(C)=O)cc1,-9.9%,2.0%
SMILES,Cruzain noTriton,Cruzain Triton
CN1C(=O)Cc2cc(S(=O)(=O)CCC(=O)N3CCN(c4cccc(Cl)c4)CC3)ccc21,29.8%,-0.3%
C/C(=N/NC(=O)c1cc(-c2cccc([N+](=O)[O-])c2)n[nH]1)c1ccc(Cl)cc1,6.31µM*,0.0%
O=C(NC1CCS(=O)(=O)C1)c1c(NC(=O)C2COc3ccccc3O2)sc2c1CCCC2 (configuration not stated),-7.7%,-3.8%
CC1CCCc2sc3nc(SCC(=O)c4ccc(Br)cc4)nc(N)c3c21 (configuration not stated),10µM*,-3.2%
CCc1ccc2[nH]c3nc(SCC(=O)NNC(=O)c4ccc(C(C)(C)C)cc4)nnc3c2c1,3.98µM*,-0.5%
COc1cccc(C(=O)Nc2ccccc2-c2nc3ccccc3s2)c1,6.7%,0.1%
COc1ccc(-c2cc(C(F)(F)F)c(C#N)c(SCC(=O)Nc3ccc(F)cc3)n2)cc1,3.7%,-1.0%
CC[C@@H](c1ccc2cc(O)ccc2c1)C(C)(C)C(=O)O,2.7%,-5.6%
COCCNC(=O)c1ccc2c(c1)N(Cc1cc(C)ccc1C)C(=O)c1ccccc1S2=O (configuration not stated),?,-1.2%
